CSC inhib – cancer stem cell viability inhibitors, primary screen, luminescence; 300,000 tested, 1.1% active; AID 2717, 2010; cancer stem cell-like cells viability; inhibition, % at 7.5 µM; in the data active = inhibition above about 75%; tested in HMLE shEcad cells
Mdm2 MdmX PPI – inhibitors of human Mdm2-MdmX association, primary screen, cell-based, luminescence, split luciferase, SaOS-2, uHTS. Protein Mdm4 (Homo sapiens) + E3 ubiquitin-protein ligase Mdm2 (Homo sapiens), …. SaOS-2 split-luciferase Mdm2/MdmX complementation. inhibition, % at 8 µM. 330,000 tested, 3% active. AID 485346, 2010;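 active = inhibition of at least 50% at 8 µM in the primary screen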
Target sequence (O15151 whole entry, looked up): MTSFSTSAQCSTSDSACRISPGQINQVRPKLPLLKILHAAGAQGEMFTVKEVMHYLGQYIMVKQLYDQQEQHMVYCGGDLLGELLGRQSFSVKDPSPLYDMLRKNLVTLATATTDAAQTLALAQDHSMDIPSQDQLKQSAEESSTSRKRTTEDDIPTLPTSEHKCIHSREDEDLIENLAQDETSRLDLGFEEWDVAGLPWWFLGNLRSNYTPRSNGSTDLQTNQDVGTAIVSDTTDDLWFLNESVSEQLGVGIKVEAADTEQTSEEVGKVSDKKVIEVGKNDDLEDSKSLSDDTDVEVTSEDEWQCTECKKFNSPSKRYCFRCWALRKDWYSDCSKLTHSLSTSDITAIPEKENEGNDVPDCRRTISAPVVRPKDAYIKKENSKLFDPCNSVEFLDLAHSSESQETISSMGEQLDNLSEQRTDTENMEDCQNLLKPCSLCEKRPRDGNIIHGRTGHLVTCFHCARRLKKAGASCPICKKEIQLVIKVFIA
Target sequence (Q00987 whole entry, looked up): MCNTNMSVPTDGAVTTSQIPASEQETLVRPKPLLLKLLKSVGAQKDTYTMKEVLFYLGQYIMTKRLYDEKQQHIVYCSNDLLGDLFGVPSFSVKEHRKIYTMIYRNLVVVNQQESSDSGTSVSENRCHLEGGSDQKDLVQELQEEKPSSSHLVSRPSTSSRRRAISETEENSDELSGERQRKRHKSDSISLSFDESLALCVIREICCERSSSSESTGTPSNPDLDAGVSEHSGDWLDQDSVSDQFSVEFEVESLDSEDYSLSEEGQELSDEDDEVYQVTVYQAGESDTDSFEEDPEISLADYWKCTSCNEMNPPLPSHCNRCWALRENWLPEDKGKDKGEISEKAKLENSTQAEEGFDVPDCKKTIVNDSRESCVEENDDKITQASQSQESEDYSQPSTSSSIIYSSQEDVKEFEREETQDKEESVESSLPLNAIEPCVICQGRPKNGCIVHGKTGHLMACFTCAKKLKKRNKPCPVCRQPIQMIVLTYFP
Gli-Sufu antag – Gli-Sufu pathway antagonists, primary screen, luciferase luminescence, Sufu-KO-LIGHT cells, uHTS; Sufu-KO-LIGHT fibroblasts, Gli luciferase reporter luminescence; inhibition, % at 5 µM; 340,000 tested, 0.74% active;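 active = inhibition above about 55%, limit read from the data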
Jurkat NFkB inh – inhibitors of induced NF-kB luciferase reporter, primary screen, TCR NF-kB activation inhibitor project, cell-based, luminescence, uHTS; Jurkat, PMA/ionomycin-induced NF-kB luciferase reporter; inhibition, % at 4 µM; 330,000 tested, 0.53% active; in the data active = inhibition above about 50%
aSyn UTR inh – MLPCN primary screen, SNCA 5' untranslated region | alpha-synuclein 5'UTR reporter, inhibitor activity | inhibition, % (tested at 7.5 µM) | 300,000 tested, 0.82% active; in the data active = inhibition above about 60%;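 also: H4 neuroglioblastoma cells stably carrying SNCA 5'UTR luciferase fusion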
697 NFkB inh – inhibitors of PMA/ionomycin-induced NF-kB reporter, 697 cells, primary screen, B-cell NF-kB inhibitor project, cell-based, luminescence, uHTS; 697 B-cell NF-kB luciferase reporter, 16 h; inhibition, % at 4 µM; 330,000 tested, 0.33% active; AID 435022, 2010; in the data active = inhibition above about 35%
Gli antag conf – Gli-SUFU pathway antagonists, confirmation, single concentration, luciferase luminescence, Sufu-KO-LIGHT cells; shares compounds with Gli-Sufu antag; Gli luciferase reporter; inhibition, % at 5 µM; 2,500 tested, 40% active; AID 602428, 2012;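 active = mean inhibition at 5 µM reaching about 45%, limit read from the data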
SufuKO cytotox – cytotoxicity in Sufu-KO-LIGHT cells, confirmation, cytotoxicity control for Gli-SUFU antagonist project, cell-based, ATP luminescence, single concentration; 2,500 tested, 32% active; shares compounds with Gli-Sufu antag; AID 651994, 2013; cytotoxicity, % at 5 µM;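 active = mean cytotoxicity at 5 µM above about 25%, limit read from the data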;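 also: cells exposed to compound overnight for roughly 16 to 18 hours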
Wnt3a cs – Wnt3a reporter signal inhibition, confirmation, counter-screen for Gli-SUFU antagonist project, Wnt-LIGHT cells, luminescence, single concentration. shares compounds with Gli-Sufu antag. Wnt3a-driven luciferase reporter. inhibition, % at 6.25 µM. 2,500 tested, 20% active. AID 651995, 2013;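 active = mean inhibition above about 25%, limit read from the data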
Large screens that a line does not name were inactive (follow-up assays come after a bar, where shown). Only some compounds are listed: those with a hit (about 4.5% of all), similar ones and a draw of the others.

CCOC(=O)Cc1csc(NC(=O)C(NC(=O)C2CCCCC2)C(C)C)n1 (centres undefined)	none
Cn1c(=O)c2c(Nc3ccc(F)cc3)cc(=O)n(-c3ccccc3)c2n(C)c1=O	none
CCOC(=O)C1(CCc2ccccc2)CCN(Cc2cc(OC)c(OC)cc2OC)CC1	Gli-Sufu antag 60 | Gli antag conf inactive | SufuKO cytotox inactive | Wnt3a cs inactive
NC(N)=NN=C(c1ccc(F)cc1)c1ccc(C(F)(F)F)cc1	Gli-Sufu antag 56.5 (no result: CSC inhib, Mdm2 MdmX PPI, Jurkat NFkB inh, aSyn UTR inh, 697 NFkB inh) | Gli antag conf inactive | SufuKO cytotox 49.7 | Wnt3a cs inactive
Cc1ccc(NC(=O)c2nnn(-c3ccc4c(c3)OCCO4)c2N)cc1	none
CC(C)NCC(O)COC1CCC(C(C)(C)C)CC1 (centres undefined)	Gli-Sufu antag 69.8 | Gli antag conf inactive | SufuKO cytotox inactive | Wnt3a cs inactive
Cc1ccc(NC(=O)CCC(=O)c2cccs2)nc1	none
Cc1ccccc1CS(=O)(=O)Cc1ccc(C(=O)NCc2ccco2)o1	none | Gli antag conf inactive | SufuKO cytotox inactive | Wnt3a cs inactive
COCCCNC(=O)C[C@H]1C[C@H](C(=O)N2CCCCC2)[C@@]2(CCc3ccccc3)c3[nH]c4ccc(Cl)cc4c3CCN2C1=O	none (no result: CSC inhib, Jurkat NFkB inh, aSyn UTR inh)
CCOC(=O)N1CCN(C(=O)CSc2ccc3nnc(-c4ccncc4)n3n2)CC1	Gli-Sufu antag 58.9 | Gli antag conf inactive | SufuKO cytotox 33.1 | Wnt3a cs inactive
O=c1[nH]c(=O)n(C2CC(O)C(CO)O2)cc1Br (centres undefined)	none (no result: CSC inhib, Mdm2 MdmX PPI, Jurkat NFkB inh, aSyn UTR inh, 697 NFkB inh)
COc1ccc(S(=O)(=O)N2CCCC(C(=O)N3CCOCC3)C2)cc1C (centres undefined)	Gli-Sufu antag 99.0 | Gli antag conf inactive | SufuKO cytotox inactive | Wnt3a cs inactive
Nc1nc(SCC(=O)Nc2ccc3c(c2)OCO3)n[nH]1	none
COc1ccc(CN2CCCCC2C(=O)Nc2ccc(OC)c(OCC(C)C)c2)cc1OC (centres undefined)	Gli-Sufu antag 63 | Gli antag conf inactive | SufuKO cytotox 29 | Wnt3a cs inactive
CNC(=O)c1cc(S(=O)(=O)Nc2ccc3c(c2)OCO3)ccc1C	none
CCNC(=O)NC(=O)COC(=O)CCCSc1nc2ccccc2[nH]1	none
C[C@H](NC(=O)[C@@H]1CCC(=O)N1Cc1ccco1)c1ccccc1	Gli-Sufu antag 67.8 | Gli antag conf inactive | SufuKO cytotox inactive | Wnt3a cs inactive
CN1CCc2nc(NC(=O)c3cccc(OC(F)F)c3)sc2C1	Gli-Sufu antag 68.5 | Gli antag conf inactive | SufuKO cytotox inactive | Wnt3a cs inactive
COc1ccc(/C(C)=N/NC2=NCCN2)cc1Cl	none
CCOC(=O)N1CCC(N(C(=O)Nc2ccc(Cl)c(Cl)c2)C(C)CC)CC1 (centres undefined)	Gli-Sufu antag 64.8 | Gli antag conf inactive | SufuKO cytotox inactive | Wnt3a cs inactive
Cc1ccc(S(=O)(=O)N2[C@@H](c3cccc(Cl)c3)C(C(=O)O)=CC[C@H]2c2cccs2)cc1	none (no result: aSyn UTR inh)
O=C(Nc1nnc(-c2cccs2)o1)c1cccc(F)c1	none | Gli antag conf inactive | SufuKO cytotox inactive | Wnt3a cs inactive
CC(/C=N/NC(=O)c1cccs1)=C\c1ccccc1	none
C/C=C(\C)CN1CCCC(N(C)CCc2ccc(OC)c(OC)c2)C1 (centres undefined)	none
O=C(CN1CCOCC1)NCc1cc([N+](=O)[O-])ccc1O	Gli-Sufu antag 55.1 | Gli antag conf inactive | SufuKO cytotox inactive | Wnt3a cs inactive
CCOC(=O)N1CCN(C(=O)c2ccc3c(c2)N(Cc2cccc(Cl)c2)C(=O)c2ccccc2S3=O)CC1 (centres undefined)	Gli-Sufu antag 55.9 | Gli antag conf inactive | SufuKO cytotox inactive | Wnt3a cs inactive
N/C(Cc1ccc(Cl)cc1)=N\OC(=O)c1ccccc1	none
COc1ccc(CN(Cc2cccn2C)C(=O)c2cc3cc(OC)ccc3[nH]2)cc1	none
CCOC(=O)C1CCCN(c2ccc(NC(=O)c3snc4c(=O)[nH]cnc34)cc2)C1 (centres undefined)	none
Cc1nn(CC(=O)NC(C)CCc2ccccc2)c(=O)c2nn(-c3ccccc3)c(C)c12 (centres undefined)	none | Gli antag conf inactive | SufuKO cytotox inactive | Wnt3a cs inactive
COC(=O)c1nnn(CC(=O)Nc2cccc(Cl)c2C)c1C(=O)OC	Gli-Sufu antag 99.3 | Gli antag conf inactive | SufuKO cytotox inactive | Wnt3a cs inactive
NC(=O)c1c(NC(=O)c2ccc(N3C(=O)CCC3=O)cc2)sc2c1CCCC2	none (no result: CSC inhib, aSyn UTR inh)
COC(=O)c1[nH]c2ccccc2c1NC(=O)CN1CCN(C/C=C/c2ccccc2)CC1	none
CC(NC(=S)Nc1c(Br)cccc1OC(F)F)C(C)(C)C (centres undefined)	none
O=C(Nc1nc2c(s1)CCCC2)c1cccnc1	none
COc1cc(OC)c(OC)cc1CNC(=O)c1cccc(S(=O)(=O)N2CCc3ccccc3C2)c1	Gli-Sufu antag 65.8 (no result: CSC inhib, aSyn UTR inh) | Gli antag conf 63.6 | SufuKO cytotox 35.5 | Wnt3a cs 25.4
Cc1cc(N2CCN(c3ccc(C(F)(F)F)cc3[N+](=O)[O-])CC2)c2ccccc2n1	CSC inhib 97 | Gli antag conf inactive | SufuKO cytotox inactive | Wnt3a cs inactive
O=C(CC(=O)N1CCOCC1)N1CCOCC1	none (no result: CSC inhib, Mdm2 MdmX PPI, Jurkat NFkB inh, aSyn UTR inh, 697 NFkB inh)
CCc1[nH]c(=O)c(C#N)c2c1CCCC2	none | Gli antag conf inactive | SufuKO cytotox inactive | Wnt3a cs inactive
Cc1ccc(/C=C2/SC(=S)N(CCC(=O)N3CCN(C)CC3)C2=O)cc1	none
COC(=O)c1cc(C(=O)OC)n(Cc2ccc(F)cc2)c1C	none
CC1CCN(c2ccccc2NC(=S)NC(=O)c2ccc(-c3cccc([N+](=O)[O-])c3)o2)CC1	Gli-Sufu antag 79 | Gli antag conf 86 | SufuKO cytotox 32 | Wnt3a cs inactive
CCOC(=O)C(=CNc1cscc1S(=O)(=O)C(C)C)C(=O)OCC	none
O=C(C[C@@H]1C/C=C\C[C@H](NC(=O)OCC2c3ccccc3-c3ccccc32)C(=O)OC[C@H]2CCCN2C1=O)N[C@H](CO)Cc1ccccc1	Gli-Sufu antag 68 (no result: aSyn UTR inh) | Gli antag conf 65 | SufuKO cytotox inactive | Wnt3a cs inactive
O=[N+]([O-])c1ccccc1/C=C/CN1CCN(Cc2ccc3c(c2)OCO3)CC1	none

From PubChem BioAssay
